# Laboratory results as given in PubChem BioAssay AID2284061 (EPA ToxCast).
# Results filed as inconclusive are left out. Activity calls are given as the source filed them. How the source made its calls: active means hit-call score of the fitted dose curve at least 0.9, where 1 is the maximum; inconclusive means response in the unintended direction; inactive means score below 0.9.
# Target: human Akt3 (PKBgamma) AGC Kinase, AKT3 (gene 10000) (UniProt Q9Y243)
# Experiment: ERF_FR_ENZ_hAKT3: Eurofins (ERF) Enzymatic Radiometric [Km ATP] KinaseProfiler LeadHunter Assay for human Akt3 (PKBgamma) AGC Kinase
# Protocol: ERF_FR_ENZ_hAKT3 is a biochemical, single-readout assay that uses extracted gene-proteins in a cell-free assay. Measurements were taken 0.5 hour after chemical dosing in a 96-well plate. See Akt3 (PKBgamma) Human AGC Kinase Enzymatic LANCE Assay [Km ATP], Cerep.ERF_FR_ENZ_hAKT3 is an assay component calculated from the ERF_FR_ENZ_hAKT3 assay. It is designed to measure enzyme activity using a type of enzyme reporter as detected by fluorescence intensity with LANCE technology.Data from the assay component ERF_FR_ENZ_hAKT3 was analyzed at the assay endpoint, ERF_FR_ENZ_hAKT3, in the positive analysis fitting direction relative to DMSO as the negative control and baseline of activity. Using a type of enzyme reporter, loss-of-signal activity can be used to understand changes in enzymatic activity as they relate to gene AKT3. To generalize the intended target to other relatable targets, this assay endpoint is annotated to the kinase intended target family, where the subfamily is serine/threonine kinase.
# PKBb (h) is incubated with 8 mM MOPS pH 7.0, 0.2 mM EDTA, 30 uM […], 10 mM MgAcetate and [g- 33P]-ATP (specific activity and concentration as required). The reaction is initiated by the addition of the Mg/ATP mix. After incubation for 40 minutes at room temperature, the reaction is stopped by the addition of phosphoric acid to a concentration of 0.5%. […]
# Chain of human Akt3 (PKBgamma) AGC Kinase, AKT3 (gene 10000) (Q9Y243 whole entry, looked up): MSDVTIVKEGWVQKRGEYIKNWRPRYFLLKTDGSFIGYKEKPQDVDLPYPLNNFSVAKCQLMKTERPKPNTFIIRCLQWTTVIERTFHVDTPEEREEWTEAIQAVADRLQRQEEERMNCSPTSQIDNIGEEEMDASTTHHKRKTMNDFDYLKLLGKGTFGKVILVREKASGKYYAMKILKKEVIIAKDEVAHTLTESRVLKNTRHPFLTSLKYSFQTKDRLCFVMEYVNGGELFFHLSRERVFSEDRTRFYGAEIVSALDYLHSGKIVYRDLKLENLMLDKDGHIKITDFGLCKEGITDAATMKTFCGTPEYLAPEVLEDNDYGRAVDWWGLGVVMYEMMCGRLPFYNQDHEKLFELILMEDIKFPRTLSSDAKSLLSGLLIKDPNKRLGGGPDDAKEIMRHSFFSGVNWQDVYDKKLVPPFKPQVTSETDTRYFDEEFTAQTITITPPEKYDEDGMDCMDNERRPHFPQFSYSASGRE
row,Structure (SMILES),outcome
1,COc1cc(CCC(=O)CC(=O)CCc2ccc(O)c(OC)c2)ccc1O,inactive
2,O=C(/C=C/c1ccc(O)cc1)CC(=O)/C=C/c1ccc(O)cc1,inactive
